What is called AC50 is the midpoint of the concentration-response curve, whichever way the signal moves.

Molecules are shown by their SMILES. “And” between values parts separate entries of the source, which are not always exact repeats. Equal entries are not always repeated. Results filed as inconclusive are left out. The source holds several records for some structures; these can differ, active in one and inactive in another. The source made the active and inactive calls. Rule for the calls: active = hit-call score of the fitted dose curve at least 0.9, where 1 is the maximum; inconclusive = response in the unintended direction; inactive = score below 0.9.

A short description of this experiment: TOX21_p53_BLA_p2_viability: Viability Assessment in the Tox21 HCT-116 p53 Agonism Beta-lactamase Assay, Phase 2 (AID 2283591).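 Note: compound exposure lasted 16 h at 37 °C; actives lower the ATP signal meaning cytotoxicity.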 From the text:
TOX21_p53_BLA_p2 is a cell-based, single-readout assay that uses HCT116, a human intestinal cell line, […] in a 1536-well plate.TOX21_p53_BLA_p2_viability is an assay readout measuring cellular ATP content and detected with CellTiter-Glo Luciferase-coupled ATP quantitation.TOX21_p53_BLA_p2_viability used a type of viability reporter where loss-of-signal activity can be used to understand changes in the cell viability. Furthermore, this assay endpoint can be referred to as a secondary readout, because this assay has produced multiple assay endpoints where this one serves a viability function. To generalize the intended target to other relatable targets, this assay endpoint is annotated to the cell cycle intended target family, where the subfamily is cytotoxicity.
Thawing Method: Place 14 mL of pre-warmed thaw medium into a 15 mL of conical tub. Remove the vial of cells to be thawed from liquid nitrogen and thaw rapidly by placing at 37C in a water bath with gentle agitation for 1-2 minutes. Decontaminate the vial by wiping with 70% ethanol before opening in a biological safety cabinet. Transfer the vial contents drop-wise into 14 mL of thaw medium in a sterile 15-mL conical tub. Centrifuge cells at 900 rpm for 4 minutes and resuspend in thaw medium. Transfer contents to the T75 tissue culture flask containing Thaw Medium and place flask in a humidified 37C/5% CO2 incubator. Switch to growth medium at first passage.Propagation Method: Aspirate medium, rinse once in DPBS, add 0.25% Trypsin/EDTA and swirl to coat the cell evenly. Add an equal volume of Growth Medium to inactivate Trypsin after 2-3 minutes incubation at 37C. Centrifuge cells at 900 rpm for 4 minutes and resuspend in growth medium. Cell should be passage or fed at least twice a week.Assay Protocol: Harvest cells from culture in growth medium and resuspend in assay medium. 2.2 Dispense 4000 cells/5 uL/well into 1536-well black/clear bottom plates using a Multidrop dispenser. After the cells were incubated at 37C for 5 hours, 23 nL of compounds dissolved in DMSO were transferred to the assay plate by a PinTool resulting in a 217-fold dilution. Incubate the plates for 16 hours at 37C, 5% CO2. Add 1 uL of 6X LiveBLAzer FRET B/G (CCF4-AM) Substrate Mixture to each well using a BioRAPTR dispenser and incubate the plates at room temperature for 2 hours. Measure fluorescence intensity at 460 and 530 nm emission and 405 nm excitation by an Envision detector. Data is expressed as the ratio of 460nm/530nm emissions. Add 4 uL of Cell-titer Glo to each well using BioRAPTR and incubate the plates at room temperature for […]. For cell viability readout that measures cytotoxicity, 4 ul/well of CellTiter-Glo reagent was added into the assay plates using a Flying Reagent Dispenser. After 30 min incubation at room temperature, the luminescence intensity in the plates was measured using a ViewLux plate reader.
Turning to `CC(Cc1ccc(C(C)(C)C)cc1)CN1C[C@@H](C)O[C@@H](C)C1` (stereo not given in full), the result was inactive.
With `ClC1=C(Cl)C2(Cl)C(CBr)CC1(Cl)C2(Cl)Cl` (stereo not given), the AC50 was 73.5 µM (active) and the result was inactive.
With `CC(=O)O[C@H]1C[C@H](O[C@H]2[C@@H](O)C[C@H](O[C@H]3[C@@H](O)C[C@H](OC4CC[C@@]5(C)C(CC[C@@H]6[C@@H]5CC[C@]5(C)[C@@H](C7=CC(=O)OC7)[C@@H](O)C[C@]65O)C4)O[C@@H]3C)O[C@@H]2C)O[C@H](C)[C@H]1O[C@@H]1O[C@H](CO)[C@@H](O)[C@H](O)[C@H]1O` (stereo not given in full), the AC50 is 0.463 µM (active).
On to `C[C@]12CC[C@H]3[C@@H](CCC4=CC(=O)CC[C@@]43C)[C@@H]1CC[C@@H]2OC(=O)CCc1ccccc1`, for which the compound was classed as inactive.
Turning to `CCCCCCC#N`, the outcome was inactive.
On to `CCC(Br)(CC)C(=O)NC(N)=O`, for which the call was inactive.
The same measure, in the same setting: next, `CCOP(=S)(OCC)SC(CCl)N1C(=O)c2ccccc2C1=O` (stereo not given): “inactive”; `CN1C[C@H](CNC(=O)OCc2ccccc2)C[C@@H]2c3cccc4c3c(cn4C)C[C@H]21`: “inactive”; `ClCC(Cl)Cl`: “inactive”.
The same measure, in the same setting: next, `CC[C@H]1[C@@H]2C[C@H]3[C@@H]4N(C)c5ccccc5[C@]45C[C@@H](C2C5O)N3[C@@H]1O` (stereo not given in full): “inactive”; `O=C(O)c1ccccn1`: “inactive”.
`CCOP(=O)(OCC)SCCSCC` (tested in a mixture with another compound): the result was inactive.
The same measure, in the same setting: with `C=CCC1(C(C)CCC)C(=O)N=C(S)NC1=O` (stereo not given) the entry was “inactive”.
Still for that read-out and setting: next, `CCCBr`: “inactive”; `CCC1(c2cnc[nH]2)Cc2ccccc2C1`: “inactive”.
Still for that read-out and setting: with `CC(C)(CCl)C(=O)Cl` the entry was “inactive”.
With `[Cd+2].[Cl-].[Cl-]`, the AC50 was 67.9 µM (active) and 68.1 µM (active).
As for `O=C(O)c1nn(Cc2ccc(Cl)cc2Cl)c2ccccc12`, the compound was called inactive.
On to `CN(C)CCc1c[nH]c2cccc(OP(=O)(O)O)c12`, for which the call was inactive.
Still for that read-out and setting: next, `CCCCC/C=C\C/C=C\C/C=C\C/C=C\CCCC(=O)NCC(=O)O`: “inactive”.
On the same count and under the same terms, next, `CCOP(=O)(OCC)Oc1ccc([N+](=O)[O-])cc1`: “inactive”; `Clc1ccccc1-c1ccccc1Cl`: “inactive”.
In the case of `CC(C)OC(=O)C(O)(c1ccc(Cl)cc1)c1ccc(Cl)cc1`, the AC50 is 70.6 µM (active).
In the case of `CC1(C)C(/C=C(\Cl)C(F)(F)F)C1C(=O)OC(C#N)c1cccc(Oc2ccccc2)c1` (stereo not given), the compound was called inactive.
`c1ccc2c(c1)cc1ccc3cccc4ccc2c1c34`: the call was inactive.
On to `O=[N+]([O-])c1ccc(Oc2ccc(C(F)(F)F)cc2[N+](=O)[O-])cc1`, for which the call was inactive.
On the same count and under the same terms, with `CC(C)(C)NCC(O)c1ccccc1Cl` (stereo not given) the entry was “inactive”.
As for `CNC(=O)Oc1ccccc1C(=O)Nc1ccccc1`, the result was inactive.
`CCOP(=O)(O)OCC` (tested in a mixture with another compound): the compound was classed as inactive and the AC50 is 72.3 µM (active).
For the compound `CCOC(=O)COc1ccc(Cl)cc1Cl`, the compound was classed as inactive.
For the compound `c1coc(-c2nc3ccccc3[nH]2)c1`, the outcome was inactive.
On the same count and under the same terms, with `N#CCCCCC#N` the entry was “inactive”.
As for `CC(=O)O[C@H]1C[C@H](O[C@H]2[C@@H](O)C[C@H](O[C@H]3[C@@H](O)C[C@H](O[C@H]4CC[C@@]5(C)[C@H](CC[C@@H]6[C@@H]5C[C@@H](O)[C@]5(C)[C@@H](C7=CC(=O)OC7)CC[C@]65O)C4)O[C@@H]3C)O[C@@H]2C)O[C@H](C)[C@H]1O[C@@H]1O[C@H](CO)[C@@H](O)[C@H](O)[C@H]1O`, the AC50 was 0.109 µM (active).
On to `COc1cccc2c1cc([N+](=O)[O-])c1c(C(=O)O)cc3c(c12)OCO3`, for which the result was inactive.
As to `Cc1nnc2n1-c1sc(CCc3ccc(CC(C)C)cc3)cc1C(c1ccccc1Cl)=NC2C` (stereo not given), the AC50 is 23 µM (active).
With `Cc1nnc2n1-c1sc(Br)cc1C(c1ccccc1Cl)=NC2`, the call was inactive.
On the same count and under the same terms, next, `O=[N+]([O-])c1ccc([As](=O)(O)O)cc1`: “inactive”.
With `CCCCCCC(=O)CCCCCC/C=C/C[C@@H](O)[C@H](O)[C@@](N)(CO)C(=O)O`, the outcome was inactive.

The values are drawn from PubChem BioAssay (EPA / NIEHS).
